We go through seven compounds from PubChem BioAssay (EPA / NIEHS).

Results filed as inconclusive are left out. The source made the active and inactive calls. How the source made its calls: active means hit-call score of the fitted dose curve at least 0.9, where 1 is the maximum; inconclusive means response in the unintended direction; inactive means score below 0.9.

Experiment [1] has as its target human Phosphodiesterase 5 (PDE5), PDE5A (gene 8654) (UniProt O76074). The experiment in a line: NVS_ENZ_hPDE5: NovaScreen (NVS) Enzymatic Assay for human Phosphodiesterase 5 (PDE5) (AID 2283194). In outline:
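Recombinant human PDE5 with specific substrate, read 1 h after dosing by fluorescence with electrophoretic mobility-shift separation of substrate and product. Initial single-concentration duplicate screen at 25 uM, actives followed in concentration series; loss of activity versus DMSO.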

The target of experiment [2] is sheep Cyclooxygenase-1 (Cox1), PTGS1 (gene 443551) (UniProt P05979). The experiment in a line: NVS_ENZ_oCOX1: NovaScreen (NVS) Enzymatic Assay for sheep Cyclooxygenase-1 (Cox1) (AID 2283239).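 Further: actives reduce cyclooxygenase activity so potencies are for inhibitors.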 In outline:
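COX1 from ovine seminal vesicles, activity read colorimetrically about 0.66 h after dosing. Primary screen in duplicate at 25 uM; actives retested in concentration series; loss of signal fitted versus DMSO.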

For experiment [3], the target named is human Sirtuin 3 (SIRT3), SIRT3 (gene 23410) (UniProt Q9NTG7). The experiment can be described thus: NVS_ENZ_hSIRT3: NovaScreen (NVS) Enzymatic Assay for human Sirtuin 3 (SIRT3) (AID 2283222). In outline: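 Cell-free enzyme assay with recombinant protein and fluorescent substrate, product separated by electrophoretic mobility shift; read 1 hour after dosing. Screened in duplicate at 25 uM, then singleton concentration-response up to 50 uM; loss of signal versus DMSO.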

Experiment [4] deals with human Vascular Endothelial Growth Factor Receptor 3 (VEGFR3), FLT4 (gene 2324) (UniProt P35916). The experiment can be described thus: NVS_ENZ_hVEGFR3: NovaScreen (NVS) Enzymatic Assay for human Vascular Endothelial Growth Factor Receptor 3 (VEGFR3) (AID 2283229). The essentials:
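Cell-free recombinant VEGFR3 kinase reaction with fluorescent substrate, read 1 h after dosing by electrophoretic mobility shift separation of substrate and product. Single-concentration duplicate screen at 25 uM, then concentration-response up to 50 uM; loss of activity versus DMSO.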

Experiment [5] concerns the target human Vascular Endothelial Growth Factor Receptor 2 (VEGFR2), KDR (gene 3791) (UniProt P35968). The experiment in a line: NVS_ENZ_hVEGFR2: NovaScreen (NVS) Enzymatic Assay for human Vascular Endothelial Growth Factor Receptor 2 (VEGFR2) (AID 2283230). In outline:
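Cell-free recombinant VEGFR2 kinase, fluorescent substrate with electrophoretic mobility-shift separation; read 1 h after dosing. Screened at 25 uM in duplicate, hits to concentration-response up to 50 uM; loss-of-signal versus DMSO.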

For experiment [6], the target named is guinea pig Leukotriene D4 Receptor (LTD4), CYSLTR1 (gene 100135514) (UniProt Q2NNR5). The experiment can be described thus: NVS_GPCR_gLTD4: NovaScreen (NVS) G Protein-Coupled Receptor Assay for guinea pig Leukotriene D4 Receptor (LTD4) (AID 2283248). In outline:
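Radioligand displacement on guinea pig lung membranes, 1 h incubation, filtration and scintillation counting; DMSO as negative control. Duplicate 25 uM primary screen, then singleton concentration-response up to 50 uM.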

Sequence of sheep Cyclooxygenase-1 (Cox1), PTGS1 (gene 443551) (P05979 whole entry, looked up): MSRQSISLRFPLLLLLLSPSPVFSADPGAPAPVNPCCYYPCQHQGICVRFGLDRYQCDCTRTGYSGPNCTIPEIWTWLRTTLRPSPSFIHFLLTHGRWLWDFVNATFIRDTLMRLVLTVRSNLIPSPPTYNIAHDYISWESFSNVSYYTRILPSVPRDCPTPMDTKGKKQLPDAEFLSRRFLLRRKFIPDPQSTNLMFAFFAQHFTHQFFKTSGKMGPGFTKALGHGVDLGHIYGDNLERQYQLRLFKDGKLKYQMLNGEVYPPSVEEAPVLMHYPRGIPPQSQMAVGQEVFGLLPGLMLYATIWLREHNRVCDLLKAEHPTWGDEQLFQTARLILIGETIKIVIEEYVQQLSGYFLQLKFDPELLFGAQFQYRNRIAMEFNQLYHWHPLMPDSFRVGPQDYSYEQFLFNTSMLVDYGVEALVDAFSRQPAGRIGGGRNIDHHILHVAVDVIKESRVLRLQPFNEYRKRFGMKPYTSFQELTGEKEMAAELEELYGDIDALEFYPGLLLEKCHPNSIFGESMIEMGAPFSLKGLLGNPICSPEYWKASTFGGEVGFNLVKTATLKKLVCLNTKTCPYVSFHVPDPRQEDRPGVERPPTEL
Sequence of guinea pig Leukotriene D4 Receptor (LTD4), CYSLTR1 (gene 100135514) (Q2NNR5 whole entry, looked up): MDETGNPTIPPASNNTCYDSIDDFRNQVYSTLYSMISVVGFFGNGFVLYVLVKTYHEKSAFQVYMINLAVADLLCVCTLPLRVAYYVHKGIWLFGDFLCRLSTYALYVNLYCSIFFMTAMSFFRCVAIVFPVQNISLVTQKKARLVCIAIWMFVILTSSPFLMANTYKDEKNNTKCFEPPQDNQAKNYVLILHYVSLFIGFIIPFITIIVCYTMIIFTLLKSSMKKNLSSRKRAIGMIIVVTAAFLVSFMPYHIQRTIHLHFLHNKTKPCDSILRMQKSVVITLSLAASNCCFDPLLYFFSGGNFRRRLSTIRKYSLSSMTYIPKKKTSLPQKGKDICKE
Sequence of human Vascular Endothelial Growth Factor Receptor 3 (VEGFR3), FLT4 (gene 2324) (P35916 whole entry, looked up): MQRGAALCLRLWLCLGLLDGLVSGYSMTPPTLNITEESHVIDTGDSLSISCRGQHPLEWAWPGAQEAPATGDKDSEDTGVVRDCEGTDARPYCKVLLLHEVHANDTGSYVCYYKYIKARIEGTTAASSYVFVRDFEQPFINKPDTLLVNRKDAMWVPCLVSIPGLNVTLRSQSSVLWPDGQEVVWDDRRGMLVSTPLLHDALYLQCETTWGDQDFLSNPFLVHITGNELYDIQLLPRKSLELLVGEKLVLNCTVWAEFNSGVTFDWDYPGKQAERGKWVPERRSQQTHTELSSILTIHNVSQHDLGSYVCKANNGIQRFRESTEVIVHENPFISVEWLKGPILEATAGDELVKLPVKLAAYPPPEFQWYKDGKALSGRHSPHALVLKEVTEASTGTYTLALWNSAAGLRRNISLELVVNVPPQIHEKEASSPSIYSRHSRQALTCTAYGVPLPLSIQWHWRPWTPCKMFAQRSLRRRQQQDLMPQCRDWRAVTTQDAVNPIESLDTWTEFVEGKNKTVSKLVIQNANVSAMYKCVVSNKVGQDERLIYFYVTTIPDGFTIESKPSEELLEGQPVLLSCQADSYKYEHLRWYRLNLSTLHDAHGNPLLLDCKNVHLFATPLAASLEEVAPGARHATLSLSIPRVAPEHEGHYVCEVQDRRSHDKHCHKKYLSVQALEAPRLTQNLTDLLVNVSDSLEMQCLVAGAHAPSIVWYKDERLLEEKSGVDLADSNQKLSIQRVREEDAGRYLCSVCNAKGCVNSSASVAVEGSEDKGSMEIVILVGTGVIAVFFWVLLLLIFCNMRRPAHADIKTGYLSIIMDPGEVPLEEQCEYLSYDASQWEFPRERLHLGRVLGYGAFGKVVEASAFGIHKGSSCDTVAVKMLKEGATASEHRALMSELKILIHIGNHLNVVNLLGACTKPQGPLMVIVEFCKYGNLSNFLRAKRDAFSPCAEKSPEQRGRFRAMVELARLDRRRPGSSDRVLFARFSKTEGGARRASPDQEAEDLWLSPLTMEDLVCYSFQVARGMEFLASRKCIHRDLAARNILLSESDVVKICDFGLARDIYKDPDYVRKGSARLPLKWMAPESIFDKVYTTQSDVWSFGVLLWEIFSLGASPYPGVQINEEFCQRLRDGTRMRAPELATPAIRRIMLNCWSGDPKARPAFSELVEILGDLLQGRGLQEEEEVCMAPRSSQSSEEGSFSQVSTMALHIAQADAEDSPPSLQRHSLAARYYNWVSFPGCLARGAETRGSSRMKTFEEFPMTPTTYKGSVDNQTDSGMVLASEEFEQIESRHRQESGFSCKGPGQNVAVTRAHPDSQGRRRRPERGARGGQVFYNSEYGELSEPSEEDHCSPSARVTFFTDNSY
Sequence of human Vascular Endothelial Growth Factor Receptor 2 (VEGFR2), KDR (gene 3791) (P35968 whole entry, looked up): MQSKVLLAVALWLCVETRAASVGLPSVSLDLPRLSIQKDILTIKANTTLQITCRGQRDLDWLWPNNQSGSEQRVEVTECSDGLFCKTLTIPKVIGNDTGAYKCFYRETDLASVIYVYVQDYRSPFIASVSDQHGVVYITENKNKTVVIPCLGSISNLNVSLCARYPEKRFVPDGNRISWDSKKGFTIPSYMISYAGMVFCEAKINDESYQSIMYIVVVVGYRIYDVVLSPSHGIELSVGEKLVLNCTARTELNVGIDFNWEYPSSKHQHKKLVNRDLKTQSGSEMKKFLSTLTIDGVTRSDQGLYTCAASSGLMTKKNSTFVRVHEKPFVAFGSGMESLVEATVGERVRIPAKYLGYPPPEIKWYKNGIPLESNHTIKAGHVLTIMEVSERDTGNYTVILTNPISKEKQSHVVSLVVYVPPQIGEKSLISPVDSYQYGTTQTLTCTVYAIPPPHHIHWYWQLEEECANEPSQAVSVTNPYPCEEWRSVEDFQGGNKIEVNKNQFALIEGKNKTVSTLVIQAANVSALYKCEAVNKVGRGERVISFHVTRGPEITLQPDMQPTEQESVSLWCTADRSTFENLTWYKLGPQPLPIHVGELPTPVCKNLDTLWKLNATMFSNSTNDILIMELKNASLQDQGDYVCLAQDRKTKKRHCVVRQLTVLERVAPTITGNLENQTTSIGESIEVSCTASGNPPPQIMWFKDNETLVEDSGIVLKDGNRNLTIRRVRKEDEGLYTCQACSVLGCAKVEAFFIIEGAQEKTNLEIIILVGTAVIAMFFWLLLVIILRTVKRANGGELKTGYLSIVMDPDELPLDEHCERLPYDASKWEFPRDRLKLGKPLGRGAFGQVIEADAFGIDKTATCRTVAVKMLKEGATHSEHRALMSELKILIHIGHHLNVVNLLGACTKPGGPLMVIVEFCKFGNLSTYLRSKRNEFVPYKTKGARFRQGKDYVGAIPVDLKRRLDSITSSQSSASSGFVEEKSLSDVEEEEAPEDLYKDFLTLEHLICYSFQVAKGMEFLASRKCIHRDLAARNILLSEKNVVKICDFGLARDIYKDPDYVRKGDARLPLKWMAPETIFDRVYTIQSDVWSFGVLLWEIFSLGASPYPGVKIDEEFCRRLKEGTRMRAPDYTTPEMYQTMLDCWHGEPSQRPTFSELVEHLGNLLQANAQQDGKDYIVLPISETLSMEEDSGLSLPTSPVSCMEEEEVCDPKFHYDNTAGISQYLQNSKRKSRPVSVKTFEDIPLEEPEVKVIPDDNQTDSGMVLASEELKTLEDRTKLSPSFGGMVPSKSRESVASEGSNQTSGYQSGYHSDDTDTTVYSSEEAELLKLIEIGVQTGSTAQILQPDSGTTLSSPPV
Sequence of human Sirtuin 3 (SIRT3), SIRT3 (gene 23410) (Q9NTG7 whole entry, looked up): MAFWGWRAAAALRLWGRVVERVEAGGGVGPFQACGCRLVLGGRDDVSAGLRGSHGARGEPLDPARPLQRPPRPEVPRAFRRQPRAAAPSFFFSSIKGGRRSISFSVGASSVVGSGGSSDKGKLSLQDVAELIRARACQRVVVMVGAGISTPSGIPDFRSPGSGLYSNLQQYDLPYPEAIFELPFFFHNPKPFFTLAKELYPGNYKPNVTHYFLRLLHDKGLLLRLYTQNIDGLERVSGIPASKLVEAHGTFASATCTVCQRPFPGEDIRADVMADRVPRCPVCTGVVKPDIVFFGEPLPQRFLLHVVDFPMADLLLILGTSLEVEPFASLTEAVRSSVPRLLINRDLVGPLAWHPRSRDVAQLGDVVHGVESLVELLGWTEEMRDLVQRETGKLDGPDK

With `O=[N+]([O-])c1ccc(O)cc1C(F)(F)F`, the compound was called inactive in experiment [1] and in experiment [2].

Regarding `c1ccc2[nH]cnc2c1`, in experiment [2], the outcome was inactive. On to `CS(=O)(=O)OCCCCOS(C)(=O)=O`, for which, in experiment [3], the compound was called inactive.

Consider `[O-]n1ccccc1=S.[O-]n1ccccc1=S.[Zn+2]`, for which the compound was classed as inactive in experiment [4] and in experiment [5]. Consider `CCOC(=O)[C@@H](C)Oc1ccc(Oc2nc3ccc(Cl)cc3o2)cc1`, for which the compound was classed as inactive in experiment [4]. Regarding `O=C1c2ccccc2C(=O)c2c(O)ccc(O)c21`, the compound was classed as inactive in experiment [6]. The same measure, in the same setting: the entry for `COC(=O)c1ccc([N+](=O)[O-])cc1` is “inactive”.
